Sampled rows, rich in hits. Any-hit rate of the full collection: about 4.1%.
DAX1 inh-1: DAX1 (NR0B1) inhibitors on StAR promoter, primary screen, cell-based, luminescence, SF-1 (NR5A1), full-length DAX-1. HEK293T StAR-luciferase reporter, SF-1/DAX-1 repression relief. 370,000 tested, 1.1% active. inhibition, % at 6.8 µM;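 active means inhibition above the mean over all tested compounds plus 3 SD, cut at about 3.6% in these data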;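 further: 0% = DAX-1 cells with DMSO and 100% = cells lacking DAX-1 with DMSO; higher inhibition means more luminescence from relief of DAX-1 repression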
ssDAF-12 act: S. stercoralis DAF-12 nuclear receptor activators, primary screen, cell-based, luminescence, HEK293, GRIP1 co-expression, lit1-tk-luc; HEK293 ssDAF-12/GRIP1 lit1-tk-luc reporter; % of 3 µM dafachronic acid response; activation, % at 6.8 µM; 370,000 tested, 1% active; AID 652126, 2013;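 active means activation above the mean over all tested compounds plus 3 SD, cut at about 0.9% in these data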;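 further: 0% = DMSO-only wells and 100% = 3 µM delta7-dafachronic acid wells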
hgDAF-12 ag: H. glycines DAF-12 receptor agonists, primary screen, cell-based, luminescence, HEK293, GAL4 fusion, UAS-luciferase | AID 687014, 2013 | activation, % at 6.8 µM | HEK293 GAL4-hgDAF12 UAS-luciferase reporter, agonist luminescence; normalized to butyrate control | 370,000 tested, 1.8% active;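 active means activation above a cutoff set at the mean of all screened compounds plus 3 SD, cut at about 10% in these data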;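 further: 0% = DMSO wells and 100% = sodium butyrate wells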
hcDAF-12 act: H. contortus DAF-12 nuclear receptor activators, primary screen, cell-based, luminescence, HEK293, lit1-tk-luc reporter; activation, % at 6.8 µM; 370,000 tested, 1.4% active; HEK293 hcDAF-12 lit1-tk-luc reporter; 0% DMSO, 100% Δ7-dafachronic acid;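 active means activation above the mean of all tested compounds plus 3 SD, cut at about 5.5% in these data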;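 further: 100% = response to 3 µM Δ7-dafachronic acid high control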
DAX1 inh-2: DAX1 (NR0B1) inhibitors, primary screen, cell-based, HEK293, Gal4-DAX1, luciferase luminescence | HEK293 Gal4-DAX1 luciferase reporter | inhibition, % at 6.75 µM | 340,000 tested, 0.99% active | Nuclear receptor subfamily 0 group B member 1 (Homo sapiens), P51843 | AID 504766, 2011;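 active means inhibition above the mean over all tested compounds plus 3 SD, cut at about 4.2% in these data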;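 further: 0% = DAX1-transfected cells with DMSO and 100% = empty-vector control cells with DMSO; inhibition shows as a rise in luminescence from relieved DAX1 repression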
Target sequence (P51843 207-470 limits assumed): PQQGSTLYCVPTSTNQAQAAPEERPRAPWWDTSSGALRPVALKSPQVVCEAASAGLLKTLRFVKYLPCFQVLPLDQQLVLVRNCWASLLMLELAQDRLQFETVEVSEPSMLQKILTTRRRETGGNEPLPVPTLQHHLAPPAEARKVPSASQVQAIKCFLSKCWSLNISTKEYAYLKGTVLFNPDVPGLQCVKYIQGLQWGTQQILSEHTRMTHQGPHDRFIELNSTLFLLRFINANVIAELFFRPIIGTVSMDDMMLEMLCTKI
An asterisk follows results filed as active; / = not tested or not shown.

SMILES	DAX1 inh-1	ssDAF-12 act	hgDAF-12 ag	hcDAF-12 act	DAX1 inh-2
COc1cc2c(cc1OC)C(C)=NC1(CCCCC1)C2	0	-2	0	-2	4.6*
O=C(Nc1ccc(F)cc1)OCc1cn(Cc2cc(F)ccc2F)nn1	1	-1	1	-1	/
Cc1sc2ncnc(OCC(=O)N3CCN(C(=O)c4ccco4)CC3)c2c1C	-1	-1	2	-1	5.7*
Nc1[nH]n(-c2ccccc2)c(=O)c1N=Nc1ccccc1	1	1.3*	9	4	3
Cc1ccc(CNc2ccc3c(c2)ncn3C(C)(C)C)cc1	4.1*	1	9	5	6.6*
COc1ccccc1/C=C/C(=O)OCC(=O)Nc1ccc2c(c1)OCCO2	0	-1	0	0	0
O=C(c1ccccc1)n1ccc2ccc(-c3ccc4ccn(Cc5ccccc5)c4c3)cc21	-1	0	11*	2	/
COc1ccc(NC(=O)c2cccc(OC(F)F)c2)cc1Cl	2	-2	11*	1	-1
CC(C)c1cc(C(C)C)c(S(=O)(=O)N2CCCC(C(=O)NCc3cccs3)C2)c(C(C)C)c1 (centres undefined)	-2	-2	-2	-2	/
COCCCNC(=O)COc1ccc(Br)cc1Cl	1	-1	11*	-1	1
O=C(O)c1ccc(N/C(=N\S(=O)(=O)c2ccc(Cl)cc2)c2ccccc2)cc1	0	-1	-4	1	0
O=C(c1cc2cc(Cl)ccc2[nH]1)N1CCN(c2ccccc2F)CC1	0	-1	1	2	1
CC(C)S(=O)(=O)c1csc(C(=O)Nc2ccc(F)cc2)c1N	3	1.3*	9	4	2
O=C(NCc1ccccc1)c1cc(C2CCCCN2S(=O)(=O)Cc2ccccc2)on1 (centres undefined)	-2	-2	-1	-2	/
CCOc1ccccc1CN1CCN(Cc2ccc3cc(F)ccc3n2)CC1CCO (centres undefined)	0	0	2	5	5.4*
COc1ccc(-n2nc(C(=O)NCC(=O)N3CCCC3)c3ccccc3c2=O)cc1	0	-1	2	2	5.2*
O=C(CSc1nc2ccccc2s1)N1c2ccccc2Sc2ccc(Cl)cc21	0	-2	3	-2	0
CCc1ccccc1N=Nc1c(N)[nH]n(-c2ccccc2)c1=O	2	-1	11*	1	/
COc1ccccc1C(=O)NNC1=C(C(=O)C(F)(F)F)CCC1	2	0.9*	8	4	2
COc1ccc(/C=N/NC(=O)c2ccc(N3CCCC3=O)cc2)cc1	0	-1	2	-1	0
O=C(O)Cn1c(SCc2ccccc2)nc2ccccc21	0	-1	-1	-1	1
Cc1ccc(/C=C/C(=O)c2nc3ccccc3[nH]2)cc1	-1	-1	-1	-3	1
Clc1ccccc1Cn1nnc(-c2ccccc2)n1	0	4.3*	2	0	0
COCCCNC(=O)CC1C[C@H](C(=O)N2CCOCC2)[C@@]2(C)c3[nH]c4ccc(OC)cc4c3CCN2C1=O (some centres undefined)	4.1*	-1	3	2	-1
Cc1cccc(NC(=O)Nc2cc(C)cc(C)n2)c1	1	0	13*	5	-1
SMILES	DAX1 inh-1	ssDAF-12 act	hgDAF-12 ag	hcDAF-12 act	DAX1 inh-2
Cc1cc(C)cc(C(=O)Nc2nc3ccccc3[nH]2)c1	0	-1	7	1	1
O=C1NC(c2ccccc2Cl)Nc2ccccc21 (centres undefined)	1	-1	1	-1	0
COc1ccc(NC(=O)CSc2nc3c([nH]c4ccccc43)c(=O)n2C)c(OC)c1	1	0.9*	1	5	1
Cc1ccccc1N1CCN(C(=O)COc2cc(=O)n(C)c3ccccc23)CC1	0	0	1	-4	/
Cc1nc(NC(=O)/C=C/c2ccccc2)sc1C(=O)N(C)C	1	-1	10*	4	0
CCOC(=O)c1ccc(NC(=O)c2ncn3c2C(=O)N[C@H](C)C3)cc1	1	-1	2	-2	0
C#CCNC(=O)C[C@H]1C[C@@]2(C(=O)OC)C(=C[C@H](C3CCCC3)O[C@@H]2C)N(Cc2ccccc2)C1=O	-1	-1	1	-1	/
CCCCc1c(-c2ccccc2OC)ncn1Cc1ccc([N+](=O)[O-])cc1	-1	-1	0	-2	/
Cc1ccc(N=C2S/C(=C\c3cn(CC(=O)O)c4ccccc34)C(=O)N2C)cc1	0	1	-2	2	2
COc1ccc(C(=O)Cn2cnc3ccccc3c2=O)c(OC)c1	3.6*	-1	6	3	1
N#CCS(=O)(=O)c1cccc[n+]1[O-]	1	-1	-1	0	/
O=C(Nc1nc2ccccc2[nH]1)c1ccccc1O	2	1.2*	11*	4	1
COc1cccc(OCC(O)CN2CCN(c3ccc(F)cc3)CC2)c1 (centres undefined)	0	-1	-3	0	-1
C=CCc1cccc(CNc2nc3ccccc3n2CCC)c1O	-1	-1	0	-3	4.7*
Oc1ccc(/C=N/Nc2ncc(Cl)cc2Cl)cc1	0	-1	3	-1	-1
Cc1ccc(C(=O)CC(SCC(=O)O)c2ccc([N+](=O)[O-])cc2)cc1 (centres undefined)	1	-1	1	1	-2
COc1ccc(CNC(=O)CN2C(=O)c3ccccc3C2=O)cc1	0	-1	0	-1	1
O=C(COC(=O)c1cc[n+]([O-])cc1)Nc1ccc(Br)cc1	-1	0	0	1	0
CCOC(=O)C1(Cc2ccccc2C)CCCN(Cc2cn(C)nc2C)C1 (centres undefined)	1	-1	-3	1	6.1*
Cc1cccc(NC(=O)Nc2ccc(C#N)cc2)n1	-1	-2	6	-3	-2
Cc1occc1C(=O)N/N=C/c1ccccn1	2	1	11*	1	1
C=CCn1c(=O)c(C(=O)Nc2ccccc2C(=O)OCC)c(O)c2ccccc21	-1	-1	-1	1	0
